PubChem BioAssay AID1986 (Sanford-Burnham Center for Chemical Genomics, 2009)
Screen size: about 290,000 compounds; about 890 (0.31%) were called active. No stated cut-off is given here; in the data, active means inhibition mostly above about 52% (no sharp cut-off); inactive means mostly below about 76%. The entries come from a sample that favours actives as a whole.

Assay: inhibitors of HIV fusion peptide binding, primary screen, biochemical, uHTS, fluorescence dequenching (AID 1986)
Details: cell-free peptide binding, 30 min, stronger effect = higher value
[1] = measured here: repeat confirmation average inhibition, at 18.6 µM

Structure (SMILES)	inhibition (at 20 µM)	inhibition [1] [%]
COc1cc(/C=N/N=C2/NC(=O)C(CC(=O)O)S2)ccc1OCc1ccc(Cl)cc1 (configuration not stated)	51.8% (active)	–
COc1ccc(C(=O)/C(C#N)=N/Nc2ccc([N+](=O)[O-])cc2)cc1	5.5% (inactive)	–
CC(=O)Nc1sc(N/N=C\c2ccc(O)cc2)nc1-c1cccs1	-0.1% (inactive)	–
CCN(CC)c1ccc(/C=C/c2cccc[n+]2C)c(OC)c1	77.3% (active)	63.6
COc1ccccc1-c1nnc(SCC(=O)N2CCC(C)CC2)o1	-1.2% (inactive)	–
Cc1cc(NC(=O)CSCC(=O)N(c2cccc(Cl)c2)C(C(=O)NC2CCCCC2)c2ccc(O)c(O)c2)no1 (configuration not stated)	11.2% (inactive)	–
COc1ccccc1/C=C/C=C1N=C(/C=C/c2ccc(Cl)cc2)OC/1=O	56.4% (inactive)	-0.4
COCCn1c(SCc2cc(C(C)=O)ccc2OC)nc2cc(Cl)ccc2c1=O	-2.4% (inactive)	–
CC[n+]1c(/C=C/c2c[nH]c3ccccc23)ccc2cc(C)ccc21	142% (inactive)	–
Fc1ccc(OCCCCCCN2CCCC2)cc1	0.7% (inactive)	–
COC(=O)c1cc(C(=O)c2ccccc2)n2c(=O)/c(=C\N(C)C)sc12	2.2% (inactive)	–
Cc1ccc(NC(=O)CN2C(=O)S/C(=C\c3ccc(-c4cccc(C(=O)O)c4C)o3)C2=O)cc1	63.2% (active)	–
Cn1cc(CN2CCN(CC(C)(C)C)C(CCO)C2)c2ccccc21 (configuration not stated)	2.5% (inactive)	–
CC(=O)Nc1ccc(S(=O)(=O)/N=C2/NC(=O)/C(=C\c3ccco3)S2)cc1	41.2% (inactive)	–
Cc1ccc(N=C2NC(=O)/C(=C\c3cccs3)S2)cc1C	1.6% (inactive)	–
O=C(O)CN1C(=O)/C(=C\c2cc([N+](=O)[O-])ccc2OCc2ccccc2Cl)SC1=S	68.9% (active)	–
N#C/C(=N\Nc1ccc(S(=O)(=O)N2CCCCCC2)cc1)C(N)=S	9.5% (inactive)	–
CC(=O)Nc1ccc(C(=O)N/N=C/C2CC3C=CC2C3)cc1 (configuration not stated)	-0.7% (inactive)	–
CCOC(=O)N1CC=C2C(C#N)=C(N)C(C#N)(C#N)[C@H](c3ccccc3OCC)[C@H]2C1	0.7% (inactive)	–
C=C1c2cccc(O)c2C(O)=C2C(=O)[C@]3(O)C(O)=C(C(N)=O)C(=O)[C@@H](N(C)C)[C@@H]3[C@@H](O)[C@H]12	63.7% (active)	–
CC(=O)Oc1ccc2c(c1)O/C(=C\c1ccncc1)C2=O	106% (active)	53
O=C(CN(c1ccc(F)cc1)S(=O)(=O)c1ccc2c(c1)OCCO2)NCC1CCCO1 (configuration not stated)	1.4% (inactive)	–
CCCCC[C@H](O)/C=C/[C@@H]1[C@@H](C/C=C\CCCC(=O)O)[C@@H](O)C[C@H]1O	-0.8% (inactive)	–

Structure (SMILES)	inhibition (at 20 µM)	inhibition [1] [%]
O=C(Cc1cccs1)N/N=C/C=C/c1ccco1	31.2% (inactive)	–
O=S(=O)(c1ccc(C2CCCCC2)cc1)N1CCCC1	-0.2% (inactive)	–
Cc1onc(-c2ccccc2)c1-c1csc(N/N=C/c2ccccc2)n1	-1.5% (inactive)	–
Cc1ccc(/C=C2/SC(=S)N(C3CCCCC3)C2=O)o1	32.1% (inactive)	–
CCOC(=O)C1Nc2ccc(C(=O)O)cc2C2C=CCC12 (configuration not stated)	38% (inactive)	–
Cc1cccc2c(N=O)c(O)[nH]c12	17.9% (inactive)	–
CCOC(=O)c1c(/N=C/C2=C(O)CC(C)(C)CC2=O)sc(C)c1C	1.6% (inactive)	–
COc1cc([N+](=O)[O-])ccc1NC(=O)N1CCCCCC1	-0.4% (inactive)	–
Cc1sccc1C1C(C#N)=C(N)SC(N)=C1C#N	32.9% (inactive)	–
COc1ccc(-n2c(O)c(/C=N/NS(=O)(=O)c3ccc(C)cc3)c3ccccc3c2=O)cc1OC	152% (inactive)	–
CC(=O)N(CCC(c1ccco1)C(C)C)Cc1ccc(Cl)cc1 (configuration not stated)	-0.3% (inactive)	–
CCc1oc2ccccc2c1C(=O)CCN1CCCCC1	-3.9% (inactive)	–
N#C/C=C(/N)N1CCN(c2ccc(Cl)c(Cl)c2)CC1	-2.3% (inactive)	–
COc1c(Br)cc(/C=N/n2c(-c3ccccc3)n[nH]c2=S)c(O)c1Br	44.2% (inactive)	–
O=C(N=c1ccn(-c2nc3ccccc3nc2NS(=O)(=O)c2ccccc2)cc1)c1ccccc1Cl	24.6% (inactive)	–
O=C1N=C(N2CCN(c3ccccc3)CC2)S/C1=C/c1ccco1	-1.8% (inactive)	–
CC(C)(C)N/N=C/c1c(O)n(-c2ccc(Cl)cn2)c(=O)c2ccccc12	4% (inactive)	–
O=C(N/N=C/c1ccccn1)c1cc(C2CC2)[nH]n1	-0.3% (inactive)	–
N#Cc1c(-c2ccccc2Cl)noc1/C=C/Nc1ccc(C(=O)O)cc1	53.5% (inactive)	3.7
COc1ccccc1N1C(=O)C2C(C(=O)c3ccccc3)=NN(c3ccc(C)cc3)C2C1=O (configuration not stated)	85.1% (active)	102
Oc1c(C=Nc2cccc3cccnc23)sc2ccccc12	85.8% (active)	50.9
O=c1cc(C(F)(F)F)nc(-c2cccnc2)[nH]1	-1.2% (inactive)	–
CC1=CC2=NC(=O)/C(=C\c3cc(C)n(-c4cccc(Cl)c4)c3C)C(=N)N2O1	0.2% (inactive)	–
